Bioassay records from PubChem.
DRV1 agonist: agonists of human resolvin D1 receptor DRV1 (GPR32). AID 1346428. CHO-K1 GPR32 beta-arrestin PathHunter luminescence, 90 min; zero percent set by DMSO-only wells. 48,000 compounds, 2.5% hits. activation, % at 76.9 µM;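 active = activation of at least 60% and not above a set upper limit, about 1 call in 100 departs from these limits; inconclusive = activation of 40% to 60%, or above that upper limit; inactive = activation under 40%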
Target sequence (O75388 whole entry, looked up): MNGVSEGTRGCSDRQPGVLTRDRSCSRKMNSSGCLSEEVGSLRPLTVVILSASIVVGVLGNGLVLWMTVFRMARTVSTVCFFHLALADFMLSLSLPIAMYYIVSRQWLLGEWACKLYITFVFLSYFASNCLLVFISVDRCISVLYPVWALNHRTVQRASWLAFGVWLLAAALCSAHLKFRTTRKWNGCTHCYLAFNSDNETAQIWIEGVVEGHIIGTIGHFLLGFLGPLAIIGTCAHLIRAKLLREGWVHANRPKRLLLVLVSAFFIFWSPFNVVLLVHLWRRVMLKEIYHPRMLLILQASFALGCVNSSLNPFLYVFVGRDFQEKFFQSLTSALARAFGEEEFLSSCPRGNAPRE
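Agonism was scored as beta-arrestin recruitment to ProLink-fused GPR32 in stably transfected CHO-K1 cells, giving a chemiluminescent beta-Gal signal; compounds were incubated 90 min at 37 °C.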
B2AR arrestin ag: beta-arrestin recruitment by human beta2-adrenergic receptor ligands; HTLA Tango cells, beta-arrestin recruitment, luciferase luminescence, 18 h; 44,000 tested, under 10 active; P07550; Potency, µM (top dose mostly 46.1 µM), actives largely listed as activators
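Receptor–beta-arrestin recruitment read by tTA-responsive luciferase: compound titrations (up to 46 µM) incubated 18 h with Tango cells, then luminescent substrate 15 min at room temperature. Concentration-response fits classified by r2, efficacy and activity.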
FH mod: Identification of activators of human fumarate hydratase by quantitative high-throughput screening. AID 1347055, 2019. 54,000 compounds, 0.22% hits. FH coupled MDH/diaphorase resazurin fluorescence, 15 min. Fumarate hydratase, mitochondrial (Homo sapiens), P07954. Potency, µM (highest dose often 79.9 µM), actives largely listed as inhibitors; also: the screen sought activators but most active calls are inhibition curves; nearly all actives have a fitted effect of over 45% in size
HTT prom inh: inhibitors of huntingtin promoter activity; HEK293 HTT promoter firefly luciferase reporter, 24 h; Potency, µM (doses to about 57.5 µM), usual class: inhibitors; 48,000 compounds, 0.93% hits; AID 1508623; also: nearly all actives have a fitted effect of over 50% in size
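HEK293 Fluc reporter, 2,500 cells/well, 24 h pre-culture; cpds up to 57.5 uM final, 24 h 37 degrees C; Dual-Glo, 10 min RT; normalized vehicle = 0%, zero RLU = -100%.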
GALC G270D act: raises human GALC G270D mutant activity in cells; P54803; 145M-Twi-hGALC-G270D cells (Twitcher mouse brain line with human GALC G270D), HMU-beta-Gal fluorescence, 48 h; Potency, µM (titrated, usually from 57.5 µM), most hits filed as activators; 45,000 compounds, 0.1% hits; also: nearly all actives have a fitted effect of over 65% in size
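Fluorescence readout: HMU-β-gal cleavage by mutant GALC (0.1 mM final, citrate/phosphate pH 5.2 with 1 mg/mL taurocholate), stopped with carbonate/bicarbonate plus Triton X-100. Cells: murine Twitcher 145M-Twi expressing human G270D GALC; qHTS for activators.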
HTT-AS promoter: HTT-AS promoter activation; HEK293 HTT-AS promoter firefly luciferase reporter, 24 h; response scale: percent change from vehicle, -100% = no light; Potency, µM (top dose mostly 57.5 µM), hits mostly activators; 48,000 compounds, 0.24% hits; AID 1508624; also: nearly all actives have a fitted effect of over 55% in size
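Luminescence was read after Dual-Glo reagent and a 10 min room-temperature incubation. Values were normalized to vehicle (0% activity) and zero RLU (-100% activity). Reporter HEK293 cells had been exposed to compounds (up to 57.5 uM final) for 24 h.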
Numbers stand for hits; – = inactive; ? = inconclusive; · = no result shown; [ ] = dose if it differs, or a comment. Hits are enriched below; roughly 3.7% of the tested compounds scored in any of these assays. Unless noted, calls follow the shape of the dose curve; as a rule, active = well fitted curve in the direction sought with a large enough effect; inconclusive = small, poorly fitted or top-dose-only effect, or another doubt; inactive = no such curve, though single readings can be large; an effect the other way counts as inactive or inconclusive.

SMILES	DRV1 agonist	B2AR arrestin ag	FH mod	HTT prom inh	GALC G270D act	HTT-AS promoter
CCOC(=O)c1noc2ncn(CC(=O)Nc3ccc(C)c(F)c3)c(=O)c12	76	–	–	–	–	–
CC(=O)C1=CCC2C3CCC4CC(O[C@@H]5O[C@H](CO)[C@@H](O[C@@H]6O[C@@H](C)[C@H](O)[C@@H](O)[C@H]6O)[C@H](O)[C@H]5O[C@@H]5O[C@H](CO)[C@@H](O)[C@H](O)[C@H]5O)CCC4(C)C3CCC12C (stereo partly specified)	·	·	–	·	·	·
Nc1nc(SCc2ccc([N+](=O)[O-])cc2)c2ncn([C@@H]3O[C@H](CO)C(O)[C@H]3O)c2n1 (stereo partly specified)	·	·	–	·	·	·
CC(C)(C)c1cc(Br)cc([C@H](CC(=O)O)NC(=O)CNC(=O)c2cc(O)cc(NC3=NCC(O)CN3)c2)c1 (stereo partly specified)	·	·	–	·	·	·
CC1=C(c2ccc(C)c(C)c2)S(=O)(=O)N=C1N1CCC(C(=O)NCc2ccc(N(C)C)cc2)CC1	–	–	–	–	–	–
CC1=CC(=O)[C@]2(O[C@@H]3O[C@@H](C)[C@H](O)[C@@H](O)[C@H]3O)C=CO[C@@H](O[C@@H]3O[C@H](CO)[C@@H](O)[C@H](O)[C@H]3O)[C@H]12	·	·	–	·	·	·
CCCCOc1ccc(CNC(=O)c2cc3n(n2)CCCN(Cc2ccc(C)cc2)C3=O)cc1	–	–	–	25µM	–	–
COc1cccc(NC(=O)CSc2c3c(nc4ccccc24)CCCC3)c1	–	–	–	–	–	–
COc1ccc(Nc2nc(N)nc(CSc3nc4ccccc4s3)n2)cc1	?	–	?	?	–	–
N#Cc1ccc(-c2c(-c3ncn[nH]3)sc(N3CCOCC3)c2C#N)c(F)c1	·	·	–	·	·	·
Cn1nnnc1SCCCNCc1cccc(OCc2ccccc2Cl)c1	–	–	–	–	–	–
N#Cc1ccccc1NC(=O)c1cc2c(=O)n3ccccc3nc2s1	–	–	–	–	?	–
CCOC(=O)c1cccc(NC(=O)CN2C(=O)c3ccccc3Sc3ncccc32)c1	72	–	–	–	–	–
CC(C)C(C)C(O)C1CC23CC(=O)C4(O)C(=C2CCC3C1C)C=CC1(O)CC(O)CCC14C (stereo unspecified)	·	·	–	·	·	·
CCOc1ccc2nc(C)cc(Nc3ccccc3OCC)c2c1	90	–	–	–	–	–
CCc1ccccc1S(=O)(=O)Cc1ccc(C(=O)NCCc2ccc(Cl)cc2)o1	66	–	?	?	–	–
CCOC(=O)c1ccc(NC(=O)Cn2nc(SC)c(S(=O)(=O)c3ccc(Cl)cc3)c2N)cc1	69	–	?	?	–	–
CCc1cccc(NC(=O)Cn2c(=O)ccc3cc(S(=O)(=O)N4CCC(C)CC4)ccc32)c1	–	–	–	?	–	–
CCn1c(=O)cc(SCC(=O)NCc2ccc(OC)cc2OC)c2ccccc21	–	–	–	–	–	–
COCCCN1C(=O)c2[nH]nc(-c3ccccc3O)c2C1c1ccc(OCc2ccccc2)cc1 (stereo unspecified)	–	?	?	?	–	–
O=C(O)C1=CC(=C(c2ccc(O)c(C(=O)O)c2)c2ccc(O)c(C(=O)O)c2)C=CC1=O	–	·	16µM	·	·	·
COC(=O)c1ccc(CN(Cc2ccc(OC)c(OC)c2)S(=O)(=O)c2cc(C(=O)Nc3cccc(C)c3)ccc2F)cc1	–	–	–	–	–	–
